This is an account of results in ChEMBL document CHEMBL3988442, “University of Dundee, Small-Polar-MMV Screening Library” (2021).

Potency and affinity values are given separately.

Chain of Protein translocase subunit SecA (Escherichia coli (strain K12)) (P10408 whole entry): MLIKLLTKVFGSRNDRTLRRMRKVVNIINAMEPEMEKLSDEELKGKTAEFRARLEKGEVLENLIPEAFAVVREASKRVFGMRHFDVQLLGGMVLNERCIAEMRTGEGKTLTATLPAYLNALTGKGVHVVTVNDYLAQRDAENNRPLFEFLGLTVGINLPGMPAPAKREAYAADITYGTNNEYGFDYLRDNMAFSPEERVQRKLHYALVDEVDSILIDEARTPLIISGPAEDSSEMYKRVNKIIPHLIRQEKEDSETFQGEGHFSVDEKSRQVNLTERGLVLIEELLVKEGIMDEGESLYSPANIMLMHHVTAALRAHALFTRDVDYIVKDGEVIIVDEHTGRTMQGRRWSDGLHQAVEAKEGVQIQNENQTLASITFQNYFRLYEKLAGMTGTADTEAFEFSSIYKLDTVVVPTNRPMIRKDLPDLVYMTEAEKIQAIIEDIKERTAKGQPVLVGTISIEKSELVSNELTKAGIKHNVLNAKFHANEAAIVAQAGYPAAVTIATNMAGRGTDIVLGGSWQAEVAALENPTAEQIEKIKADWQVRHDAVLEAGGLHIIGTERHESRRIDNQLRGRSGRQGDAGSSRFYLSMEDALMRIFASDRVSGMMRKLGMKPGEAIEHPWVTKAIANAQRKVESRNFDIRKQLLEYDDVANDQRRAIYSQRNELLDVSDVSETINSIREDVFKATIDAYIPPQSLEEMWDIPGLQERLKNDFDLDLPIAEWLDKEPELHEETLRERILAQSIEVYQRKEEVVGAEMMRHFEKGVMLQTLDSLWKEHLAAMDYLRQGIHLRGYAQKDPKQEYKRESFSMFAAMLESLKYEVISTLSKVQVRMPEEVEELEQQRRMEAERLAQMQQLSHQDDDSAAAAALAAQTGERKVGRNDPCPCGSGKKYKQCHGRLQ

The first test addresses Protein translocase subunit SecA (Escherichia coli (strain K12)) (UniProt P10408). As to the kind of experiment: Assay to Identify E. coli SecA ATPase Inhibitors. It is filed as functional. Details: scale not given: direction of the effect not stated beside the values. The settings on record: 30 µM.
Regarding `Cc1cnn(C2CCCN(C(=O)CCc3nccs3)C2)c1` (configuration not stated), the Percent Effect is -2.71%.

As for `CC(C)NC(=O)N1CCC(n2ccc(C(F)(F)F)n2)CC1`, the Percent Effect was -6.7%.

For `CC(=O)N1CCCN(C(=O)c2csc(-c3ccc(C)cc3C)n2)CC1`, the Percent Effect was -4.67%.

On to `O=C1NCC2(CCCN(CCc3ccccc3)C2)Oc2ccccc21` (configuration not stated), for which the Percent Effect was -3.06%.

In the case of `Cc1ccc(-c2cc(CNC(=O)N3CCC(CO)CC3)on2)cc1`, the Percent Effect was -2.94%.

In the case of `CC(C)N1CCC(NCc2cccnc2N(C)Cc2ccccc2)CC1`, the Percent Effect was -6.5%.

For the compound `COCC1CN(C(=O)CNC(C)=O)Cc2ncnn2C1` (configuration not stated), the Percent Effect was -4.16%.

For `CN1CCOC(CNCc2cccc(OCc3ccccn3)c2)C1` (configuration not stated), the Percent Effect is -5.11%.

As for `C=Cn1ncc(CN2C[C@@H]3CCCN3C[C@@H]2Cc2ccccc2)c1C`, the Percent Effect is -3.58%.

Regarding `O=C(CCNS(=O)(=O)c1ccc2c(c1)CCCC2)NCc1ccoc1`, the Percent Effect was -5%.

As for `CN(CCc1ccccc1)C1CCCN(Cc2nccn2C)C1` (configuration not stated), the Percent Effect was -4.99%.

On to `CC(=O)N1CCOCC2(CN(Cc3ccc(C)o3)CCO2)C1` (configuration not stated), for which the Percent Effect is -8.61%.

Take `O=c1cc(Cn2ccnc2)nc2n1CCCN(Cc1ccsc1)C2`: the Percent Effect was -4.06%.

Turning to `O=C(Cc1ccccc1F)N1C[C@@H]2COC[C@]2(COc2cccnc2)C1`, the Percent Effect was -2.71%.

In the case of `c1ccc(-c2cc(CN3CCC(c4ccn[nH]4)CC3)on2)cc1`, the Percent Effect is -3.15%.

Consider `CCc1nnc2n1CCN(Cc1csc(-c3ccsc3)n1)C2`, for which the Percent Effect is -1.79%.

As to `Cc1cc(NC(=O)Cn2cc(C#N)c(=O)c3cc(Br)ccc32)no1`, the Percent Effect is -5.99%.

Take `COCc1nc2cc(NCc3ccc(C)o3)ccc2o1`: the Percent Effect was -4.96%.

The next test concerns the target T1, Ubiquitin-activating enzyme e1, putative (Leishmania donovani (strain BPK282A1)) (UniProt E9BSI1).
T1 sequence (whole entry): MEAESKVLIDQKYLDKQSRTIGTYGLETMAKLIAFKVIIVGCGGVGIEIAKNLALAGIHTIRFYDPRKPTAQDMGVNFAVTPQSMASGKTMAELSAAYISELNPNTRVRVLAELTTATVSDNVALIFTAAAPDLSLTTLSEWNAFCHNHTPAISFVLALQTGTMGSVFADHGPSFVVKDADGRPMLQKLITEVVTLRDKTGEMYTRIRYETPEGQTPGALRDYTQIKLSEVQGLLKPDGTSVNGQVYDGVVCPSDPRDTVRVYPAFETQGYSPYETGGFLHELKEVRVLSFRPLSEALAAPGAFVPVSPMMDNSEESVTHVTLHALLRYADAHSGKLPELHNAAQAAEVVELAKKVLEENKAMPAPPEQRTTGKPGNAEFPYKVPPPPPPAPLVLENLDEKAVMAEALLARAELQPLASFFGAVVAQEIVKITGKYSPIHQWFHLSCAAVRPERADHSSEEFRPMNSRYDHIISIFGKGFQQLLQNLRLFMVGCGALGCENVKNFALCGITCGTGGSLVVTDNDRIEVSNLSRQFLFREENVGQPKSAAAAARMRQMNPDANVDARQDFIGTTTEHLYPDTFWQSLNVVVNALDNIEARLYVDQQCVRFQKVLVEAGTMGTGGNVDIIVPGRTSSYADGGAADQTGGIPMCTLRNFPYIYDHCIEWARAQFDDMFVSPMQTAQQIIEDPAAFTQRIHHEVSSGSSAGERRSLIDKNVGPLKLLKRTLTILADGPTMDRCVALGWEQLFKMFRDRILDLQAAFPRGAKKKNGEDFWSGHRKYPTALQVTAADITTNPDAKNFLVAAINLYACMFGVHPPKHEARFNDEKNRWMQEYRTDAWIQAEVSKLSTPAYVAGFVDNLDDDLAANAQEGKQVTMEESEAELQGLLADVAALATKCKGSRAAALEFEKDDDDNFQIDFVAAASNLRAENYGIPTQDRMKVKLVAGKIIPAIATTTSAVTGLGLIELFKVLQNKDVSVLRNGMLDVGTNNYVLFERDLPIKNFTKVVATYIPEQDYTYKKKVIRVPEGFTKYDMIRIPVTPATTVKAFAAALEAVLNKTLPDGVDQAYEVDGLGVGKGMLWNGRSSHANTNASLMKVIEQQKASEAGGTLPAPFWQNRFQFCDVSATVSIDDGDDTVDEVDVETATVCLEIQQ
As to the kind of experiment: Leishmania donovani Ubiquitin Activating Enzyme (LdE1). It is filed as functional. Details: scale not given: direction of the effect not stated beside the values. As to conditions: 30 µM.
For the compound `CN(C)C(=O)N1CCOCC2(CCN(c3ccccn3)C2)C1` (configuration not stated), the Percent Effect is -2.7%.

With `CCN(CC)Cc1ccc(C(=O)N2CCCCC2Cn2cccn2)o1` (configuration not stated), the Percent Effect was -5.41%.

Regarding `O=C(c1ccc(F)c(F)c1)N1CCCSCC1CN1CCCC1` (configuration not stated), the Percent Effect amounted to 0%.

Turning to `Cn1cc(N2CC3(CCN(CC4CCOCC4)CC3)OCC2=O)cn1`, the Percent Effect amounted to 9.33%.

`Cc1cn2nc(N3CCCC3CC(C)(C)C)sc2n1` (configuration not stated): the Percent Effect is -1.27%.

Turning to `CCSc1cc(C(=O)NCCC(=O)Nc2ccccn2)ccn1`, the Percent Effect stood at 2.74%.

Turning to `CC(C)Cc1noc(CN2CCN(CCO)CC2)n1`, the Percent Effect was 10.5%.

Turning to `CCOc1cc(F)ccc1NS(=O)(=O)c1cc(C)c(C(=O)O)s1`, the Percent Effect is 8.11%.

In the case of `O=C(CC1CC1)NCc1cn2c(n1)CN(CC1CC1)CC2`, the Percent Effect is 13.3%.

On to `COc1cccc2c1OCC(NC(=O)NCc1cccs1)C2` (configuration not stated), for which the Percent Effect amounted to 15.8%.

On to `Cc1nc(-c2ccsc2)ccc1C(=O)NCCC(=O)N1CCCC1`, for which the Percent Effect turned out to be 13.2%.

For the compound `COc1ccc(-c2nc(CN3CC(n4cc(C)cn4)C3)no2)cc1`, the Percent Effect was 10.4%.

With `Cn1nc(CNC(=O)C2CC2)cc1C1CC1`, the Percent Effect is 18.2%.

Regarding `CCCc1n[nH]c(C2CN(Cc3nnc(C4CC4)o3)CCO2)n1` (configuration not stated), the Percent Effect is 5.06%.

On to `CC(=O)N1CCCN(C(=O)c2cnc3n[nH]c(C)c3c2)CC1`, for which the Percent Effect came to 15.8%.

For the compound `COc1ccc(C2(CNC(C)c3nnc(C)o3)CCCCC2)cc1` (configuration not stated), the Percent Effect was -8.11%.

In the case of `CCN(CC)Cc1cn2c(n1)CN(C(=O)c1cnccn1)CC2`, the Percent Effect was 10.8%.

For the compound `OCCOc1nc(-c2ccccc2Cl)no1`, the Percent Effect was 11%.

As for `CCN(C)c1ncnc2c1CCN(C(=O)N1CCCC1)CC2`, the Percent Effect stood at 10.7%.

Consider `NCC1CN(c2nc(-c3ccccc3)nc3c2CCNCC3)CCO1` (configuration not stated), for which the Percent Effect is 2.74%.

With `Cc1cnc(N2CCn3cc(CNC(=O)CC4CC4)nc3C2)nc1`, the Percent Effect is -2.67%.

With `Cc1cnn(C2CCCN(C(=O)CCc3nccs3)C2)c1` (configuration not stated), the Percent Effect stood at 16.2%.

As for `CC(C)NC(=O)N1CCC(n2ccc(C(F)(F)F)n2)CC1`, the Percent Effect turned out to be 5.48%.

Turning to `CC(=O)N1CCCN(C(=O)c2csc(-c3ccc(C)cc3C)n2)CC1`, the Percent Effect stood at 18.9%.

Regarding `O=C1NCC2(CCCN(CCc3ccccc3)C2)Oc2ccccc21` (configuration not stated), the Percent Effect turned out to be 6.76%.

With `Cc1ccc(-c2cc(CNC(=O)N3CCC(CO)CC3)on2)cc1`, the Percent Effect turned out to be 21.6%.

For `CC(C)N1CCC(NCc2cccnc2N(C)Cc2ccccc2)CC1`, the Percent Effect was 5.33%.

Turning to `COCC1CN(C(=O)CNC(C)=O)Cc2ncnn2C1` (configuration not stated), the Percent Effect turned out to be 7.79%.

In the case of `CN1CCOC(CNCc2cccc(OCc3ccccn3)c2)C1` (configuration not stated), the Percent Effect turned out to be 5.06%.

As for `C=Cn1ncc(CN2C[C@@H]3CCCN3C[C@@H]2Cc2ccccc2)c1C`, the Percent Effect stood at 4.05%.

In the case of `O=C(CCNS(=O)(=O)c1ccc2c(c1)CCCC2)NCc1ccoc1`, the Percent Effect was 5.33%.

On to `CN(CCc1ccccc1)C1CCCN(Cc2nccn2C)C1` (configuration not stated), for which the Percent Effect was -39%.

`CC(=O)N1CCOCC2(CN(Cc3ccc(C)o3)CCO2)C1` (configuration not stated): the Percent Effect was 2.67%.

On to `O=c1cc(Cn2ccnc2)nc2n1CCCN(Cc1ccsc1)C2`, for which the Percent Effect amounted to 4%.

Take `O=C(Cc1ccccc1F)N1C[C@@H]2COC[C@]2(COc2cccnc2)C1`: the Percent Effect is 8.11%.

With `c1ccc(-c2cc(CN3CCC(c4ccn[nH]4)CC3)on2)cc1`, the Percent Effect is -2.7%.

Take `CCc1nnc2n1CCN(Cc1csc(-c3ccsc3)n1)C2`: the Percent Effect was -6.94%.

In the case of `Cc1cc(NC(=O)Cn2cc(C#N)c(=O)c3cc(Br)ccc32)no1`, the Percent Effect was -45.3%.

Take `COCc1nc2cc(NCc3ccc(C)o3)ccc2o1`: the Percent Effect was 13.5%.
